KAT2A inh: GCN5L2 (KAT2A) acetyltransferase inhibition | AID 504327 | 390,000 tested, 0.21% active | GCN5L2 HAT assay, ThioGlo1 CoA-SH fluorescence | Potency, µM (highest dose often 58.9 µM), for inactives: at the highest dose activity change, negative = inhibition, actives largely listed as inhibitors; further: potency means the concentration at half of the fitted maximal effect
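GCN5L2 (20 nM) in 50mM HEPES pH 7.5, 0.1mM EDTA, 0.01% Tween-20 preincubated 15 min with compounds at room temperature. Reaction started with H3(1-25) 75uM, acetyl-CoA 70uM, ThioGlo1 50uM; CoA-thiol fluorescence (Ex340/Em540) read at 0 and 20 min.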
Pin1 inhibitor: blocks the human prolyl isomerase Pin1 | Pin1 FP peptide displacement, HiFluor488, 10 min | Potency, µM (highest dose often 115 µM), inactives show top-dose activity, negative = inhibition, usual class: inhibitors | 390,000 tested, 0.009% active | AID 504891; active means well fitted inhibition curve with a large enough effect in the polarisation, with a control signal flat, not every such curve was filed as active; inconclusive means small, poorly fitted or top-dose-only effect, or effect the other way, or a change in a side signal; inactive means no such curve, though single readings can be large or run the other way; the % refers to the polarisation; further: potency means the concentration at half of the fitted maximal effect
Target sequence (Q13526 whole entry, looked up): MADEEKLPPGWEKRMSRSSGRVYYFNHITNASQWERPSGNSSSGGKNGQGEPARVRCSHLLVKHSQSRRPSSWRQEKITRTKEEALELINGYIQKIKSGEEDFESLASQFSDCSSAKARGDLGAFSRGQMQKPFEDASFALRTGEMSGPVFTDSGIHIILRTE
Giardia killer: kills Giardia lamblia. Giardia lamblia trophozoite viability. 340,000 tested, 0.15% active. AID 540267. activity change, % at 7.66 µM, hits read low; in the data active means activity change below about -80%; inconclusive means between about -30% and that limit;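 further: parasites exposed to compound for two days anaerobically before the ATP read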
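Anaerobic 48 hrs incubation at 37 deg C of 100 trophozoites/well with test compounds; ATPLite 1-Step luminescence, 15-30 min RT, reports cellular ATP as viability.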
GALK inh: blocks human galactokinase activity. Potency, µM (top dose mostly 57.5 µM), for inactives: top-dose activity change, negative = inhibition, usual class: inhibitors. Purified GALK, Kinase-Glo residual ATP luminescence. AID 1868. 270,000 tested, 0.007% active. P51570; further: potency means the concentration at half of the fitted maximal effect
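Human GALK (5 nM) with 35 uM ATP and 100 uM galactose in 20 mM HEPES pH 8.0, 5 mM MgCl2, 60 mM NaCl, 1 mM DTT, 0.01% BSA. After 1 h at room temperature, leftover ATP was read by Kinase-Glo Plus luminescence.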
TrxR1 inh: blocks rat thioredoxin reductase 1; recombinant rTrxR1, NADPH fluorescence consumption, selenite substrate; Potency, µM (doses to about 114 µM), without a hit: top-dose activity change, negative = inhibition, actives largely listed as inhibitors; 390,000 tested, 1% active; O89049; further: potency means the concentration at half of the fitted maximal effect; nearly all actives have a fitted effect of over 65% in size
Target sequence (O89049 whole entry, looked up): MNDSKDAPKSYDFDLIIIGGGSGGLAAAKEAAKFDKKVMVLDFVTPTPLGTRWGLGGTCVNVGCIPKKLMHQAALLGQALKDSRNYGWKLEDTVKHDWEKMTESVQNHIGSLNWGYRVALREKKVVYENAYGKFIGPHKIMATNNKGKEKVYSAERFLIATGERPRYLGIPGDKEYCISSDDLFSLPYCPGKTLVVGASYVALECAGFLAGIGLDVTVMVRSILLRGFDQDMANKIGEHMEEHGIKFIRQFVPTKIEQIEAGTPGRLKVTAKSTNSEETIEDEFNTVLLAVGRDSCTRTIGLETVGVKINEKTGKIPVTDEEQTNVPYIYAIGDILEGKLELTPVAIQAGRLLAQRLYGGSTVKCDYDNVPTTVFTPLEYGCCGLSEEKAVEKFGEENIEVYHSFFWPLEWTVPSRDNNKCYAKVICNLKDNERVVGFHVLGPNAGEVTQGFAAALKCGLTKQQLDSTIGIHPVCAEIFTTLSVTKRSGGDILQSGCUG
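Rat TrxR1 (90 nM in the dispensed reagent) was pre-reduced with 400 uM NADPH for 5 min at room temperature, then incubated with compound for 15 min. After 400 uM selenite was added, NADPH fluorescence (Ex 340/Em 450 nm) was followed for 8 min.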
TrxR1 substrate: substrates of rat thioredoxin reductase 1; AID 588456; Potency, µM (highest dose often 114 µM), for the others: at the highest dose activity change, negative = substrate turnover; purified TrxR1 substrate turnover, NADPH consumption readout; 390,000 tested, 0.01% active; further: potency means the concentration at half of the fitted maximal effect; nearly all actives have a fitted effect of over 50% in size
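Rat TrxR1, dispensed at 90 nM, was prereduced with 400 uM NADPH (final) for 5 min at ~22 deg C, then incubated with compound 15 min before 400 uM selenite. A first-read NADPH fluorescence drop versus no-compound background flagged substrates.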
* hit, by the source's call; ! = not active in a repeat; [ ] = dose if it differs, or a comment. Only some compounds are listed: those with a hit (about 1.3% of all), similar ones and a draw of the others. Unless noted, the call rests on the fitted dose curve; in most records, active means well fitted curve in the direction sought with a large enough effect; inconclusive means small, poorly fitted or top-dose-only effect, or another doubt; inactive means no such curve, though single readings can be large; an effect the other way counts as inactive or inconclusive. On the % scale 0 is the no-effect control and ±100 the full control effect.

What do the screens show for `Cc1c(Cl)cccc1NC(=O)Cn1c(=O)nc(-c2ccccc2)c2ccccc21`?
KAT2A inh: -1%; Pin1 inhibitor: 0%; TrxR1 inh: 10%[57.1 µM]; TrxR1 substrate: 3%[57.1 µM]

What do the screens show for `COCCn1nnnc1C(c1cc2c(C)cc(C)cc2[nH]c1=O)N1CCCCCC1` (stereo not given)?
KAT2A inh: -5%; Pin1 inhibitor: 1%; Giardia killer: -3; GALK inh: -3%; TrxR1 inh: 40µM*; TrxR1 substrate: 0%

What do the screens show for `CCCc1cc(=O)oc2c(CN3CCCC3)c(O)c(Cl)cc12`?
KAT2A inh: inconclusive; Pin1 inhibitor: -1%; Giardia killer: 8; GALK inh: 4%; TrxR1 inh: -102%; TrxR1 substrate: inactive

Results for CN(C)c1ccc(/C=C2\C=Cc3ccccc32)c(Cl)c1 ?
TrxR1 inh: -11%; TrxR1 substrate: -9%

What do the screens show for `Cc1ccc(-n2ccnc(NCCc3ccc(S(N)(=O)=O)cc3)c2=O)c(C)c1`?
KAT2A inh: -6%; Pin1 inhibitor: -4%; TrxR1 inh: 10%[57.1 µM]; TrxR1 substrate: 5%[57.1 µM]

How did S=c1[nH]nc(Cc2c[nH]c3ccccc23)o1 do in these assays?
KAT2A inh: -1%; Pin1 inhibitor: -1%; Giardia killer: 10; GALK inh: -3%; TrxR1 inh: inconclusive; TrxR1 substrate: 12%

Results for Cc1cc(C)n2ncc(C(=O)NCC(C)C)c2n1 ?
Pin1 inhibitor: -1%

Results for O=C(O)C[C@@H]1C(=O)O[C@@H]2C(COC(=O)c3cc(O)c(O)c(O)c3)O[C@@H](OC(=O)c3cc(O)c(O)c(O)c3)[C@@H](OC(=O)c3cc(O)c(O)c4c3[C@H]1[C@H](O)C(=O)O4)[C@H]2OC(=O)c1cc(O)c(O)c(O)c1 (stereo not given in full) ?
KAT2A inh: -24%; GALK inh: 14µM*

Results for CCOC(=O)c1cc2c(=O)n3cccc(C)c3nc2n(Cc2ccco2)c1=NC(=O)c1ccccc1 ?
KAT2A inh: 1%; Pin1 inhibitor: inconclusive; Giardia killer: 31; GALK inh: -4%; TrxR1 inh: 56µM*!; TrxR1 substrate: 3%[11.4 µM]

What do the screens show for `COc1ccc(CN(C(=O)/C=C/c2ccco2)C2CCS(=O)(=O)C2)cc1` (stereo not given)?
KAT2A inh: -17%; Pin1 inhibitor: inconclusive; Giardia killer: 10; GALK inh: 6%; TrxR1 inh: -87%; TrxR1 substrate: 13%[11.4 µM]

How did CC(=O)c1ccc(-n2c(CCC(=O)O)ccc2-c2ccc(Cl)cc2)cc1 do in these assays?
KAT2A inh: 0%; Pin1 inhibitor: 4%; Giardia killer: -14; TrxR1 inh: 1%; TrxR1 substrate: 4%

Results for CN(C)c1ccc(C=c2c3cc([N+](=O)[O-])ccc3n3c2cc(-c2ccccc2)[n+]3C)cc1 ?
Pin1 inhibitor: inconclusive; Giardia killer: -11; TrxR1 inh: 40µM*; TrxR1 substrate: -19%

How did CCOC(=O)c1ccc(N2C(=O)C3CC=CCC3C2=O)cc1 (stereo not given) do in these assays?
KAT2A inh: -3%; Pin1 inhibitor: -2%; Giardia killer: 14; GALK inh: 2%; TrxR1 inh: -7%; TrxR1 substrate: 10%[57.1 µM]

What do the screens show for `CC(C)CN1C(=O)CC(Sc2ccccc2C(=O)O)C1=O` (stereo not given)?
KAT2A inh: -7%; Pin1 inhibitor: 0%; Giardia killer: -14; GALK inh: -4%; TrxR1 inh: inconclusive; TrxR1 substrate: 5%

Results for O=C(Cc1cccs1)N/N=C/C=C/c1ccco1 ?
KAT2A inh: inconclusive; Pin1 inhibitor: -17%; Giardia killer: -1; TrxR1 inh: 45µM*; TrxR1 substrate: -14%

How did CN(C(=O)CSc1nc2c(c(=O)[nH]1)CCCC2)c1ccccc1 do in these assays?
KAT2A inh: -1%; Pin1 inhibitor: 3%; TrxR1 inh: 5%; TrxR1 substrate: -1%

What do the screens show for `N#Cc1ccsc1NC(=O)CCS(=O)(=O)c1ccccc1`?
KAT2A inh: -32%; Pin1 inhibitor: 13%; Giardia killer: 2; GALK inh: -1%; TrxR1 inh: 3.2µM*; TrxR1 substrate: 2%

How did CCC(C)Sc1ccc(-c2nc3cc(C)ccn3c2NC2CCCCC2)cc1 (stereo not given) do in these assays?
KAT2A inh: -24%; Pin1 inhibitor: 48%; Giardia killer: -14; TrxR1 inh: -10%; TrxR1 substrate: 40%

Results for O=C(NCc1ccco1)/C(=C/c1ccccc1)NC(=O)c1ccco1 ?
KAT2A inh: -2%; Pin1 inhibitor: -11%; Giardia killer: -24; GALK inh: -1%; TrxR1 inh: 25%; TrxR1 substrate: 4%

Results for O=C(/C=C/c1cccc([N+](=O)[O-])c1)Nc1cccc(NC(=O)c2ccco2)c1 ?
KAT2A inh: -13%; Pin1 inhibitor: 0%; Giardia killer: 14; GALK inh: -2%; TrxR1 inh: -17%; TrxR1 substrate: -15%

What do the screens show for `CCCCCCCCCCCCCCOc1ccc(C(=O)O)o1`?
KAT2A inh: 7.1µM*

How did CCOc1c2ccc(C(=O)NCCc3cccs3)cc2nn1CC do in these assays?
KAT2A inh: -3%; Pin1 inhibitor: 0%; Giardia killer: -30; TrxR1 inh: 32%[57.1 µM]; TrxR1 substrate: 51%[57.1 µM]

Results for O=C(NCC1COc2ccccc2O1)c1cccc(S(=O)(=O)N2CCN(c3ccccc3)CC2)c1 (stereo not given) ?
KAT2A inh: -1%; Pin1 inhibitor: 7%; Giardia killer: 12; TrxR1 inh: -9%; TrxR1 substrate: -10%

How did C=C1C(=O)[C@@]23[C@H](O)C[C@@H]4C(C)(C)CC[C@H](O)[C@]4(C)[C@@H]2C[C@H](O)[C@@H]1[C@H]3O do in these assays?
KAT2A inh: -2%; Pin1 inhibitor: -2%; Giardia killer: -8; TrxR1 inh: 16µM*; TrxR1 substrate: 7%

Results for N#C/C(=C/c1ccc(N2CCCCC2)o1)c1cccc(F)c1 ?
KAT2A inh: -12%; Pin1 inhibitor: inconclusive; Giardia killer: -17; GALK inh: 2%; TrxR1 inh: 7.1µM*; TrxR1 substrate: -9%

What do the screens show for `C=CCNc1oc(-c2ccc(-c3ccccc3)cc2)nc1C#N`?
KAT2A inh: -7%; Pin1 inhibitor: inconclusive; Giardia killer: 23; TrxR1 inh: 14µM*; TrxR1 substrate: -4%

Results for COC(=O)c1cc(NC(=S)NC(=O)c2ccccc2)ccc1N1CCOCC1 ?
KAT2A inh: 1%; Pin1 inhibitor: 0%; Giardia killer: -5; GALK inh: 6%; TrxR1 inh: 28µM*; TrxR1 substrate: -15%

Screening data: PubChem BioAssay, National Center for Advancing Translational Sciences (NCATS)
